The source of these data is PubChem BioAssay (EPA / NIEHS).

Active and inactive are the calls of the source. How the source made its calls: active means hit-call score of the fitted dose curve at least 0.9, where 1 is the maximum; inactive means score below 0.9.

Read-out in this test: Glutamate-cysteine ligase regulatory (GCLM), GCLM (gene 2730)
Description: LTEA_HepaRG_GCLM: Life Technologies and Expression Analysis (LTEA) Assay for Glutamate-cysteine ligase regulatory (GCLM) using HepaRG (AID 2283500). The following applies: mRNA level, 48 h; actives raise or lower the signal. The method, then: LTEA_HepaRG is a cell based, multiplexed-readout assay that uses HepaRG, a human liver cell line, with measurements taken at 48 hours after chemical dosing on a 96-well plate.LTEA_HepaRG_GCLM is one of 102 assay component(s) measured in the LTEA HepaRG cell culture assay. It is a marker of Cell proliferation, survival, death.Data from the assay component LTEA_HepaRG_GCLM was analyzed into 1 endpoint. This assay endpoint, LTEA_HepaRG_GCLM, was analyzed with bidirectional fitting relative to DMSO as the negative control and baseline of activity. Using a type of inducible reporter, measures of mRNA induction for gain or loss-of-signal activity can be used to understand regulation of transcription factor activity. To generalize the intended target to other relatable targets, this assay endpoint is annotated to the ligase intended target family, where the subfamily is C-N ligase.
A total of 1060 chemcials from the ToxCast library were tested in eight-point concentration-response experiments. Cell culture and cytotoxicity assays were conducted at Thermo Fisher Scientific's Custom Services facility (Madison, WI). A single lot of human HepaRG cells (Thermo Fisher Scientific, Frederick, MD) was used for the cell culture experiments. 96-well format collagen type I coated plates of human HepaRG cells were prepared using established methods. Briefly, cryopreserved HepaRG cells were thawed, plated at a density of approximately 100,000 cells/well in HepaRG Thaw, Plate, and General Purpose media (HPRG770, Thermo Fisher Scientific), and incubated for 48 hours. 0.5% DMSO was selected as vehicle control to balance the requisite need of DMSO in HepaRG cultures to maintain differentiation (for example, baseline metabolism, proportions of hepatocytes vs. cholangiocytes), while enabling further hepatic receptor pathway activation (for example, PXR and CAR) in response to chemical exposure. 48 hours after plating, the culture medium was replaced with HepaRG Serum-Free Incudtion Media. Cells were exposed to each test chemical in duplicate and maintained in CO2 incubators for another 48 hours. Chemical plates were thawed to room temperature and 200x concentrations of treatment groups were prepared. 8-point conentration-reponse curves were made with the highest exposure at 100 uM, followed by half-log dilutions, all in 0.5% DMSO. Each test plate contained variouse controls, induction positive controls (1mM phenobarbital), cytotoxicity positive controls ([…] aflatoxin B1), vehicle controls (0.5% DMSO), and total lysis controls (0.5% DMSO). Cell morphology images were taken using an Essen IncuCyte FLR automated microscope, with six 96-well plates imaged in about 24 minutes. Images were captured and exported and JPEG files. Spent culture media was transfered to black-well plates for the LDH assay, and remaining media was sorted at -80 C for later use. Cells were treated with RLT buffer and frozen until shipped for gene expression analysis. Total RNA was isolated from the cell suspension in 75 uL of Buffer RLT (Qiagen, Germantown, MD 20874) by Quintiles/Expression Analysis (Durham, NC) using a custom isolation procedure. Total RNA from each plate well was transferred to a preamplification plate. Fluidigm's 96.96 Dynamic ArrayTM (Fluidigm, Amsterdam, the Netherlands) technology was used for gene expression analyses by quantitative reverse transcription polymerase chain reaction (qRT-PCR, performed by Quintiles/Expression Analysis, Durham, NC)89. Standard TaqManTM Assays (Applied Biosystems/ThermoFisher Scientific, Foster City, CA) were used to assess the expression of 93 genes selected based on their selectivity and sensitivity to important hepatic receptors known to be modulated by environmental chemicals; importance in human hepatocyte functionality; and hepatotoxicity. […]
For `CC(=O)c1ccc2c(c1)[C@H](NC(=O)c1ccc(F)cc1)[C@@H](O)C(C)(C)O2`, the outcome was inactive.
Turning to `COc1ccc(/C=C/S(=O)(=O)NC(=O)c2ccc(C)cc2Cl)cc1`, the call was inactive.
Turning to `C=CCCCCCCCCC(=O)O`, the outcome was inactive.
`O=C1CCC(N2C(=O)c3ccccc3C2=O)C(=O)N1` (stereo not given): the outcome was inactive.
As for `CC(C)CCO`, the compound was classed as inactive.
Still for that read-out and setting: then `CCCCCCCCCCCCc1ccccc1`, with “inactive”.
`CC1=CC(=O)CC(C)(C)C1`: the result was inactive.
Still for that read-out and setting: next, `CC(C)c1cccc(C(C)C)c1N1C(=O)c2ccc(O)cc2C1=O`: “inactive”; `CC(O)CN(CCN(CC(C)O)CC(C)O)CC(C)O` (stereo not given): “inactive”.
Still for that read-out and setting: next, `CCCC(=O)OCC`: “inactive”; `CC/C(=C\C(=N/O)C(N)=O)C(C)[N+](=O)[O-]` (stereo not given): “inactive”; `CCC(C)(C)C(=O)O[C@H]1C[C@@H](C)C=C2C=C[C@H](C)[C@H](CC[C@@H]3C[C@@H](O)CC(=O)O3)[C@H]21`: “inactive”.
Same read-out and setting: then `CC[C@H]1CC[C@H](NCc2cc3c(cc2OC)[C@H]2C[C@H]2C(=O)N3C)[C@H](c2ccccc2)N1`, with “inactive”.
For the compound `O=C(NS(=O)(=O)/C=C/c1ccccc1)c1ccc(F)cc1Cl`, the call was inactive.
Same read-out and setting: then `CCOC(=O)COc1ccc2c(c1)CC(NCC(O)c1cccc(Cl)c1)CC2` (stereo not given), with “inactive”.
For `C[C@](N)(Cc1ccc(O)c(O)c1)C(=O)O`, the call was inactive.
Regarding `COc1cccc(-c2ccc(/C=C\CN3CCCCCC3)cc2Cl)c1`, the concentration at half-maximal activity (AC50) was 68.7 µM (active).
For the compound `On1ccccc1=S`, the outcome was inactive.
Same read-out and setting: then `CC[C@H]1OC(=O)[C@H](C)[C@@H](O[C@H]2C[C@@](C)(OC)[C@@H](O)[C@H](C)O2)[C@H](C)[C@@H](O[C@@H]2O[C@H](C)C[C@H](N(C)C)[C@H]2O)[C@](C)(O)C[C@@H](C)C(=O)[C@H](C)[C@@H](O)[C@]1(C)O`, with “inactive”.
Take `CN(C)c1ccc(N=NS(=O)(=O)O)cc1`: the AC50 is 50 µM (active).
On to `CCCCC(CC)COC(=O)CCCCCCCCC(=O)OCC(CC)CCCC` (stereo not given), for which the compound was called inactive.
`O=c1[nH]c2ccc(S(=O)CCN3CCC(Cc4ccc(F)cc4)CC3)cc2o1` (stereo not given): the concentration at half-maximal activity (AC50) was 50 µM (active).
Take `CN(C)c1ccc(Cc2ccc(N(C)C)cc2)cc1`: the outcome was inactive.
As for `CC(C)(O)c1coc(S(=O)(=O)NC(=O)Nc2c3c(cc4c2CCC4)CCC3)c1`, the result was inactive.
Still for that read-out and setting: then `C1N2CN3CN1CN(C2)C3`, with “inactive”; and `CC(C)CCCCCCOC(=O)c1ccc(C(=O)OCCCCCCC(C)C)c(C(=O)OCCCCCCC(C)C)c1`, with “inactive”.
For the compound `COCCOc1cc2cc(C(=O)NC3CCN(C(C)C)CC3)n(CC(=O)Nc3ccc(Cl)cn3)c2cn1`, the compound was classed as inactive.
Consider `Nc1ccc(Nc2ccccc2)cc1`, for which the result was inactive.
As for `CCn1nc(Cc2ccccc2)cc1C1CCN(C[C@H]2C[C@H](N(C)[C@@H](C(=O)O)C(C)C)C[C@@H]2c2cccc(F)c2)CC1`, the compound was called inactive.
For `COc1ccc2sc(C(=O)Nc3nnn[nH]3)c(OC(C)C)c2c1`, the compound was called inactive.
Same read-out and setting: then `CCCCCCc1ccc(O)cc1O`, with “inactive”.
On the same count and under the same terms, then `Nc1nc2ncc(CNc3ccc(C(=O)N[C@@H](CCC(=O)O)C(=O)O)cc3)nc2c(=O)[nH]1`, with “inactive”; and `O=C(O)c1cccc(Oc2ccccc2)c1`, with “inactive”.
For the compound `O=C(OC[C@H]1O[C@@H](OC(=O)c2cc(O)c(O)c(OC(=O)c3cc(O)c(O)c(O)c3)c2)[C@H](OC(=O)c2cc(O)c(O)c(OC(=O)c3cc(O)c(O)c(O)c3)c2)[C@@H](OC(=O)c2cc(O)c(O)c(OC(=O)c3cc(O)c(O)c(O)c3)c2)[C@@H]1OC(=O)c1cc(O)c(O)c(OC(=O)c2cc(O)c(O)c(O)c2)c1)c1cc(O)c(O)c(OC(=O)c2cc(O)c(O)c(O)c2)c1`, the AC50 was 15.2 µM (active).
In the case of `Cn1cnc([N+](=O)[O-])c1Sc1ncnc2nc[nH]c12`, the outcome was inactive.
Turning to `O=C(CCCCCCCCc1cccnc1)N1CCC(C=C(c2ccccc2)c2ccccc2)CC1`, the AC50 was 12.8 µM (active).
For `O=C1OC(=O)C2C3C=CC(C3)C12` (stereo not given), the compound was classed as inactive.
On to `CC1(C)C(=O)N(Br)C(=O)N1Br`, for which the call was inactive.
Still for that read-out and setting: next, `CCNc1ccccc1`: “inactive”; `CC(C)CCCCCCCOC(=O)CCCCC(=O)OCCCCCCCC(C)C`: “inactive”.
